# Records with an inconclusive call do not appear. A number with no mark means an inactive call. The source made the active and inactive calls. The call rests on the fitted dose curve; in most records, active means well fitted curve in the direction sought with a large enough effect in the repeat runs; inconclusive means weak or mixed curves; inactive means no such curve, though single readings can be large; an effect the other way counts as inactive or inconclusive.
# Test: qHTS assay to identify small molecule agonists of the RXR signaling pathway - cell viability counter screen (AID 1159529); further: nearly all actives have a fitted effect of over 50% in size; further: potency means the concentration at half of the fitted maximal effect;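 on activity change, negative = cytotoxicity: HEK 293T cells carrying an RXR-alpha UAS beta-lactamase reporter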
# Details: RXR-alpha-bla HEK293T viability, CellTiter-Glo, 16 h; series mostly up to 76.8 µM; activity change, negative = cytotoxicity: at the top concentration
# Outline: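 RXR-alpha-UAS-bla HEK 293T cells in medium with 2% charcoal-stripped FBS were preincubated 5 hr, then exposed to compounds for 16 hr at 37 C. Viability was read as CellTiter-Glo luminescence after 30 min at room temperature.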
# On the % scale 0 is the no-effect control and ±100 the full control effect.
SMILES,"activity change, negative = cytotoxicity",Potency
Oc1ccc2c(c1)OC[C@@H](N1CCC(O)(c3ccc(F)cc3)CC1)[C@H]2O,6.21% [at 35.3 µM],–
CCOC(=O)Cn1c(=O)sc2cccc(Cl)c21,-6.1%,–
COc1ccc2cc(C=O)ccc2c1,-0.669% [at 35.3 µM],–
OC[C@H]1O[C@@H]2O[C@H]3[C@H](O)[C@@H](O)[C@@H](O[C@H]4[C@H](O)[C@@H](O)[C@@H](O[C@H]5[C@H](O)[C@@H](O)[C@@H](O[C@H]6[C@H](O)[C@@H](O)[C@@H](O[C@H]7[C@H](O)[C@@H](O)[C@@H](O[C@H]8[C@H](O)[C@@H](O)[C@@H](O[C@H]9[C@H](O)[C@@H](O)[C@@H](O[C@H]1[C@H](O)[C@H]2O)O[C@@H]9CO)O[C@@H]8CO)O[C@@H]7CO)O[C@@H]6CO)O[C@@H]5CO)O[C@@H]4CO)O[C@@H]3CO,-3.49% [at 35.3 µM],–
CN(C)C(=O)Nc1ccccc1,4.3%,–
CCCC(C)CO (configuration not stated),3.41%,–
CCCC(C)C(=O)O (configuration not stated),–,18.7 µM (active)
c1ccc(SCCSc2ccccc2)cc1,-12.2%,–
C1=C\CC/C=C\CC/C=C\CC/1,4.12%,–
CNC(=O)c1c(I)c(NC(=O)CCCCC(=O)Nc2c(I)c(C(=O)O)c(I)c(C(=O)NC)c2I)c(I)c(C(=O)O)c1I,-0.925% [at 35.3 µM],–
COc1ccc(COC=O)cc1,0.296%,–
O=S(=O)(O)c1ccccc1O,7.6%,–
O=C(O)C(O)[C@H](O)[C@@H](O)[C@H](O)[C@H](O)CO (some centres not stated),–,49.5 µM (active)

# Test: qHTS assay to identify small molecule antagonists of the retinoid acid receptor (RAR) signaling pathway - cell viability counter screen (AID 1159551); further: nearly all actives have a fitted effect of over 35% in size
# Details: C3RL4 cells viability, ATP luminescence (CellTiter-Glo), 6 h; series mostly up to 92.4 µM; activity change, negative = cytotoxicity: at the top concentration
# Outline: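 C3RL4 cells were seeded overnight at 37 C, then treated with compounds plus 1 uM (final) retinol for 6 h at 37 C. Viability was read as ATP by CellTiter-Glo luminescence after 30 min at room temperature.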
row,SMILES,"activity change, negative = cytotoxicity"
1,Cn1ccc2cc3c(cc21)CCN3C(=O)Nc1cccnc1,-1.31% [at 19 µM]
2,Oc1ccc2c(c1)OC[C@@H](N1CCC(O)(c3ccc(F)cc3)CC1)[C@H]2O,-0.446% [at 42.5 µM]
3,O=C(O)Cc1cc(I)c(Oc2cc(I)c(O)c(I)c2)c(I)c1,0.636% [at 42.5 µM]
4,CCOC(=O)Cn1c(=O)sc2cccc(Cl)c21,0.494%
5,COc1ccc2cc(C=O)ccc2c1,2.59% [at 42.5 µM]
6,CCCCCCCCC=O,-2.93%
7,Oc1cc(O)c2c(c1)O[C@H](c1ccc(O)c(O)c1)[C@H](O)C2,5.91% [at 42.5 µM]
8,OC[C@H]1O[C@@H]2O[C@H]3[C@H](O)[C@@H](O)[C@@H](O[C@H]4[C@H](O)[C@@H](O)[C@@H](O[C@H]5[C@H](O)[C@@H](O)[C@@H](O[C@H]6[C@H](O)[C@@H](O)[C@@H](O[C@H]7[C@H](O)[C@@H](O)[C@@H](O[C@H]8[C@H](O)[C@@H](O)[C@@H](O[C@H]9[C@H](O)[C@@H](O)[C@@H](O[C@H]1[C@H](O)[C@H]2O)O[C@@H]9CO)O[C@@H]8CO)O[C@@H]7CO)O[C@@H]6CO)O[C@@H]5CO)O[C@@H]4CO)O[C@@H]3CO,3.66% [at 42.5 µM]
9,N#CCc1ccccc1[N+](=O)[O-],-6.38%
10,CCCCCCCCCCCCI,1.76%
11,CN(C)C(=O)Nc1ccccc1,-0.849%
12,CCCC(C)CO (configuration not stated),0.144%
13,NC1CCN(c2cccc(Cl)n2)CC1,3.09% [at 42.5 µM]
14,CCCC(C)C(=O)O (configuration not stated),0.743%
15,C1C2OC2C2C1C1CC2C2OC12 (configuration not stated),3.12%
16,CCC(=O)c1cccc(Cl)c1,4.13%
17,OCCCCCCO,0.703%
18,c1ccc(SCCSc2ccccc2)cc1,-0.322%
19,Cc1ccccc1Br,-0.741%
20,C=CC(=O)OCCCCCC,1.11%
21,C(=C(c1ccccc1)c1ccccc1)c1ccccc1,0.673%
22,COC(=O)c1ccc(C(=O)OC)c(C(=O)OC)c1,5.32%
23,CCCCCC[C@@H](CCC)C(=O)O,3.56% [at 42.5 µM]
24,CCCCc1ccc2cccc(S(=O)(=O)O)c2c1,0.0449%
25,C1=C\CC/C=C\CC/C=C\CC/1,5.59%
26,O=c1[nH]c2ccccc2c(=O)n1CCCl,1.55% [at 42.5 µM]
27,COC(=O)C1=C(C)NC(C)=C(C(=O)OCC(C)=O)C1c1ccccc1[N+](=O)[O-] (configuration not stated),-0.634% [at 42.5 µM]
28,CCN1CCCC1CNC(=O)c1cc(S(N)(=O)=O)ccc1OC (configuration not stated),0.499%
29,COc1ccc(N=[N+]([O-])c2ccc(OC)cc2)cc1,-5.13%
